This note sets out measurements from PubChem BioAssay (NCATS).

Inconclusive results are not listed. The source made the active and inactive calls. Calls follow the shape of the dose curve; as a rule, active = well fitted curve in the direction sought with a large enough effect; inconclusive = small, poorly fitted or top-dose-only effect, or another doubt; inactive = no such curve, though single readings can be large; an effect the other way counts as inactive or inconclusive.

Assay [1] is described as follows: qHTS of pediatric cancer cell lines to identify multiple opportunities for drug repurposing: Primary screen for Rh30 cells (AID 1347107). Also: nearly all actives have a fitted effect of over 75% in size. Also: potency is read from the fitted curve at half-maximal effect. The procedure, abridged:
(§1)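 Cells (500-1,000/well) rested 5 h, then received compounds for 48 h; metabolically active cells were measured by CellTiter-Glo luminescence. Final concentrations spanned up to 46 µM (MIPE, 11-point) or 0.59 nM-46 µM (NPC, 8-point) in primary screens, 11-point in follow-ups.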
Background: qHTS replaces the single test concentration by a dilution series.

The nature of assay [2]: qHTS of pediatric cancer cell lines to identify multiple opportunities for drug repurposing: Primary screen for Rh41 cells (AID 1347108). Also: potency is read from the fitted curve at half-maximal effect; nearly all actives have a fitted effect of over 70% in size. The procedure, abridged: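 Primary screen of approved and investigational compounds on cells in growth media at 37 degrees C, 5% CO2. MIPE set at 11-point and NPC set at 8-point dilutions; viability scored by ATP-based luminescence at 48 hours.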

The nature of assay [3]: qHTS of pediatric cancer cell lines to identify multiple opportunities for drug repurposing: Confirmatory screen for A673 cells (AID 1347110).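 Also: potency is read from the fitted curve at half-maximal effect; cells exposed to compound for 48 h before the viability read; nearly all actives have a fitted effect of over 65% in size.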 The procedure, abridged:
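A673 cells at 500-1,000 cells/well were dosed 5 h after plating, in dilution series up to 46 uM final; primary runs used 8 or 11 points and confirmatory runs used 11 points. Viability was read by CellTiter-Glo luminescence after 48 h, against DMSO and 2.3 uM bortezomib controls.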

Assay [4] in a line: qHTS of pediatric cancer cell lines to identify multiple opportunities for drug repurposing: Confirmatory screen for SK-N-MC cells (AID 1347111).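 Also: potency is read from the fitted curve at half-maximal effect; cells exposed to compound for 48 h before the readout; nearly all actives have a fitted effect of over 70% in size.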 In a few lines: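 Seed 500-1,000 cells/well; rest 5 h at 37 degrees C. Pin-transfer compounds, 11-point titration. Incubate 48 h. Add CellTiter-Glo, 15 min RT, read luminescence.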
Assay [5] is described as follows: qHTS of pediatric cancer cell lines to identify multiple opportunities for drug repurposing: Confirmatory screen for TC32 cells (AID 1347118).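 Also: potency is read from the fitted curve at half-maximal effect; cells exposed to compound for 48 h before the read; nearly all actives have a fitted effect of over 65% in size.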 In a few lines: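 Luminescent CellTiter-Glo read-out of metabolically active TC32 cells after 48 h compound exposure. Primary: MIPE 11-point, 0.78 nM–46 µM; NPC 8-point, 0.59 nM–46 µM. Confirmatory: 11-point dilutions.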

A short description of assay [6]: qHTS of pediatric cancer cell lines to identify multiple opportunities for drug repurposing: Confirmatory screen for MG 63 (6-TG R) cells (AID 1347119). Also: nearly all actives have a fitted effect of over 55% in size. Also: potency is read from the fitted curve at half-maximal effect. In a few lines:
as §1

Assay [7] is described as follows: qHTS of pediatric cancer cell lines to identify multiple opportunities for drug repurposing: Confirmatory screen for U-2 OS cells (AID 1347122). Also: nearly all actives have a fitted effect of over 65% in size. Also: potency is read from the fitted curve at half-maximal effect. In a few lines:
as §1

Assay [8] can be described thus: qHTS of pediatric cancer cell lines to identify multiple opportunities for drug repurposing: Confirmatory screen for Rh41 cells (AID 1347123). Also: nearly all actives have a fitted effect of over 60% in size. Also: potency is read from the fitted curve at half-maximal effect. In a few lines: as §1
A short description of assay [9]: qHTS of pediatric cancer cell lines to identify multiple opportunities for drug repurposing: Confirmatory screen for RD cells (AID 1347124).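 Also: cells exposed to compound for 48 h before viability readout; nearly all actives have a fitted effect of over 65% in size.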 Also: potency is read from the fitted curve at half-maximal effect. The procedure, abridged:
as §1

The nature of assay [10]: qHTS of pediatric cancer cell lines to identify multiple opportunities for drug repurposing: Confirmatory screen for Rh30 cells (AID 1347126). Also: nearly all actives have a fitted effect of over 55% in size. Also: potency is read from the fitted curve at half-maximal effect. The procedure, abridged: as §1
Assay [11] in a line: qHTS of pediatric cancer cell lines to identify multiple opportunities for drug repurposing: Confirmatory screen for NB1643 cells (AID 1347109). Also: nearly all actives have a fitted effect of over 45% in size. Also: potency is read from the fitted curve at half-maximal effect. In a few lines: as §1
A short description of assay [12]: qHTS of pediatric cancer cell lines to identify multiple opportunities for drug repurposing: Confirmatory screen for BT-12 cells (AID 1347112). Also: nearly all actives have a fitted effect of over 55% in size. Also: potency is read from the fitted curve at half-maximal effect. In a few lines: as §1
Assay [13] in a line: qHTS of pediatric cancer cell lines to identify multiple opportunities for drug repurposing: Confirmatory screen for LAN-5 cells (AID 1347113). Also: nearly all actives have a fitted effect of over 65% in size. Also: potency is read from the fitted curve at half-maximal effect. The procedure, abridged:
as §1

Assay [14] can be described thus: qHTS of pediatric cancer cell lines to identify multiple opportunities for drug repurposing: Confirmatory screen for DAOY cells (AID 1347114). Also: nearly all actives have a fitted effect of over 65% in size. Also: potency is read from the fitted curve at half-maximal effect. The procedure, abridged:
(§2)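 Viability measured as metabolically active cells via CellTiter-Glo luminescence following 48 hours of compound exposure, 11-point dilutions in confirmatory testing. 500-1,000 cells/well plated 5 hours before dosing; controls were DMSO and 2.3 µM bortezomib.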

A short description of assay [15]: qHTS of pediatric cancer cell lines to identify multiple opportunities for drug repurposing: Confirmatory screen for NB-EBc1 cells (AID 1347115).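 Also: cells exposed to compound for 48 h before the viability read; nearly all actives have a fitted effect of over 45% in size.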 Also: potency is read from the fitted curve at half-maximal effect. The procedure, abridged:
as §1

A short description of assay [16]: qHTS of pediatric cancer cell lines to identify multiple opportunities for drug repurposing: Confirmatory screen for SJ-GBM2 cells (AID 1347116). Also: nearly all actives have a fitted effect of over 60% in size. Also: potency is read from the fitted curve at half-maximal effect. In a few lines:
as §2

Assay [17] in a line: qHTS of pediatric cancer cell lines to identify multiple opportunities for drug repurposing: Confirmatory screen for BT-37 cells (AID 1347117). Also: nearly all actives have a fitted effect of over 55% in size. Also: potency is read from the fitted curve at half-maximal effect. In a few lines:
as §1

The nature of assay [18]: qHTS of pediatric cancer cell lines to identify multiple opportunities for drug repurposing: Confirmatory screen for control Hh wild type fibroblast cells (AID 1347121). Also: nearly all actives have a fitted effect of over 70% in size. The procedure, abridged:
as §1

A short description of assay [19]: qHTS of pediatric cancer cell lines to identify multiple opportunities for drug repurposing: Confirmatory screen for Rh18 cells (AID 1347125). Also: nearly all actives have a fitted effect of over 55% in size. Also: potency is read from the fitted curve at half-maximal effect. The procedure, abridged:
as §1

For `NC(=O)c1c(OCc2c(F)cc(Br)cc2F)nsc1NC(=O)NCCCCN1CCCC1`, the figures for the Potency in assay [1] and in assay [2] were 20900 nM (active) and 18700 nM (active), respectively.
In the case of `Nc1cc(C(F)(F)F)c(-c2cc(N3CCOCC3)nc(N3CCOCC3)n2)cn1`, the Potency was 11800 nM (active) in assay [1]; 1180 nM (active) in assay [2]; 2930 nM (active) in [3]; 5220 nM (active) in assay [4]; 4140 nM (active) in [5]; 3690 nM (active) in assay [6]. The Potency in assay [7] was 5220 nM (active); in assay [8], 5850 nM (active); in assay [9], 5850 nM (active); in assay [10], 4140 nM (active).
As for `CC[C@@H]1C(=O)N(C)c2cnc(Nc3ccc(C(=O)NC4CCC(N5CCN(CC6CC6)CC5)CC4)cc3OC)nc2N1C(C)C` (some centres not stated), the Potency in [1] is 16600 nM (active); in assay [2], 2350 nM (active). Further, the Potency result in assay [11], in assay [12], in [13], in assay [14], in assay [15] and in assay [16] was “inactive” in each case. The Potency result in assay [17], in assay [6], in assay [18], in assay [7], in [8] and in assay [9] was “inactive” each time. Moreover, the Potency entry in assay [19] and in assay [10] was “inactive” each time.
For the compound `OCCCNc1cc(-c2ccnc(Nc3cccc(Cl)c3)n2)ccn1`, the Potency entry in [1], in [15] and in assay [18] was “inactive” throughout. For the same compound, the Potency was 235 nM (active) in assay [2]; 92.8 nM (active) in assay [3]; 261 nM (active) in assay [4]; 329 nM (active) in assay [12]; 261 nM (active) in [13]; 369 nM (active) in assay [16]. Further, the Potency in assay [17] is 261 nM (active); in assay [5], 165 nM (active); in [8] it was 52.2 nM (active); in [10], 414 nM (active).
As to `CC[C@@]1(O)C(=O)OCc2c1cc1n(c2=O)Cc2cc3cc(O)ccc3nc2-1`, the Potency is 469 nM (active) in assay [2]; 73.7 nM (active) in assay [11]; 46.5 nM (active) in assay [3]; 13.1 nM (active) in [4]; 827 nM (active) in [12]; 41.4 nM (active) in assay [13]. Moreover, the Potency is 657 nM (active) in [14]; 16.5 nM (active) in assay [15]; 20.8 nM (active) in assay [17]; 13.1 nM (active) in assay [5]; 65.7 nM (active) in assay [6]; 657 nM (active) in assay [19]. Also, in assay [10], the Potency was 585 nM (active).
`O=C(Cc1ccc(-c2ccc(OCCN3CCOCC3)cc2)cn1)NCc1ccccc1`: the Potency in assay [2] is 29.6 nM (active); in [3], 131 nM (active); in assay [4], 147 nM (active); in assay [13] it was 147 nM (active); in [14] it was 117 nM (active); in assay [17], 147 nM (active). The Potency was 117 nM (active) in assay [5], 82.7 nM (active) in assay [6], 369 nM (active) in assay [7] and 92.8 nM (active) in assay [8]. Also, the Potency entry in assay [19] and in assay [10] was “inactive” throughout.
`O=C(NC1CCNCC1)c1[nH]ncc1NC(=O)c1c(Cl)cccc1Cl`: the Potency in assay [2] was 743 nM (active); in [3], 414 nM (active); in [4], 3020 nM (active); in assay [12], 3020 nM (active); in assay [14], 1170 nM (active); in assay [16] it was 1310 nM (active). In addition, the Potency in assay [17] was 2400 nM (active); in assay [5] it was 2400 nM (active); in [7] it was 1850 nM (active); in assay [8], 1170 nM (active); in assay [9], 737 nM (active); in assay [10], 465 nM (active). In addition, in assay [18], the Potency entry was “inactive”.
With `CCS(=O)(=O)c1cccc(-c2cc(C(=O)NC3CCN(C)CC3)c(C)c3[nH]c4ncc(C)cc4c23)c1`, the Potency in [2] was 1320 nM (active); in assay [3], 928 nM (active); in assay [4] it was 117 nM (active); in assay [12], 4650 nM (active); in assay [13], 1170 nM (active); in assay [14], 16500 nM (active). For the same compound, the Potency in assay [15] is 16500 nM (active); in [16], 5220 nM (active); in assay [17] it was 1850 nM (active); in assay [5] it was 117 nM (active); in assay [7], 10400 nM (active); in [8], 657 nM (active). Further, the Potency in assay [9] is 2610 nM (active); in [19] it was 1850 nM (active); in assay [10], 522 nM (active).
For the compound `CCOc1cc2ncc(C#N)c(Nc3ccc(F)c(Cl)c3)c2cc1NC(=O)C=CCN(C)C`, the Potency in assay [2] was 1870 nM (active); in assay [4], 65.7 nM (active); in assay [12], 208 nM (active); in assay [17], 65.7 nM (active); in [5], 58.5 nM (active). Further, the Potency result in assay [13], in [15], in assay [16], in assay [18], in [9] and in assay [19] was “inactive” in each case.
Consider `CC1(C)CC(=O)c2c(C(F)(F)F)nn(-c3ccc(C(N)=O)c(NC4CCC(OC(=O)CN)CC4)c3)c2C1` (configuration not stated), for which the Potency in assay [2] was 372 nM (active).
For `CC(=O)Nc1nc(C)c(-c2ccc(Cl)c(S(=O)(=O)NCCO)c2)s1`, the Potency in [2] was 6620 nM (active); in assay [4], 8270 nM (active); in [13], 6570 nM (active); in assay [17], 18500 nM (active); in [5] it was 7370 nM (active); in assay [6] it was 2330 nM (active). The Potency in [7] was 14700 nM (active); in assay [8] it was 5850 nM (active); in assay [19] it was 11700 nM (active); in [10] it was 14700 nM (active).
Turning to `Cc1ccc(-c2ncn(-c3ccc(Nc4nccc(-c5cccc(N6CCOCC6)c5)n4)cc3)n2)cn1`, the Potency in assay [2] is 132 nM (active); in assay [11], 107 nM (active); in assay [3] it was 170 nM (active); in assay [4], 120 nM (active); in [12] it was 214 nM (active); in assay [13] it was 95.5 nM (active). The Potency in assay [14] was 240 nM (active); in [16] it was 240 nM (active); in assay [17], 85.1 nM (active); in assay [5] it was 135 nM (active); in [7], 240 nM (active); in assay [8], 151 nM (active). The figures for the Potency in [9], in assay [19] and in assay [10] were 240 nM (active), 107 nM (active) and 120 nM (active), respectively. Further, the Potency result in [18] is “inactive”.
